The results in this text go back to PubChem BioAssay AID1721 (National Center for Advancing Translational Sciences (NCATS), 2009).

Each structure is given as a SMILES string. In all, about 290,000 compounds went through this assay and about 1,100 (0.38%) were called active. Calls come from the whole dose curve; as a rule, active = well fitted inhibition curve with a large enough effect; inconclusive = small, poorly fitted or top-dose-only effect, or another doubt; inactive = no such curve, though single readings can be large or run the other way. Many of the other results were omitted from the sample, so actives are more common in it than they were.
% is set by controls: 0 for no effect and ±100 for the full control effect; potency is the fitted concentration of half-maximal effect.

Pyruvate kinase (Leishmania mexicana), sequence (Q27686 whole entry, looked up): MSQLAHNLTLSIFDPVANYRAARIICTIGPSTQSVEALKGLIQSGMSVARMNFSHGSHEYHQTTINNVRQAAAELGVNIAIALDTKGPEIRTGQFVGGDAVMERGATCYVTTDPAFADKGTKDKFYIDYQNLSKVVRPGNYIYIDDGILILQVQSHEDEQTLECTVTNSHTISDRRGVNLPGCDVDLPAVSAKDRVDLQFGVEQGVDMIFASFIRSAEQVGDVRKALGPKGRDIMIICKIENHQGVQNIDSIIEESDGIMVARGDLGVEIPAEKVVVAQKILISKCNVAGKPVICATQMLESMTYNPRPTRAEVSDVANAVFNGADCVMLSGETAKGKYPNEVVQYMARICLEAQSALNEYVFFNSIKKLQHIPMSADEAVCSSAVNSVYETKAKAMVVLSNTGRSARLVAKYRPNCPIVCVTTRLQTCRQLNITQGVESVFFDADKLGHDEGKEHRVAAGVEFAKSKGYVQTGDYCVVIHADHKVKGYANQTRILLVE

This assay concerns the target Pyruvate kinase (Leishmania mexicana) (UniProt Q27686). In words: qHTS Assay for Inhibitors of Leishmania Mexicana Pyruvate Kinase (LmPK). Particulars: purified LmPK, Kinase-Glo ATP luminescence, 1 h; series mostly up to 57.5 µM; activity change, negative = inhibition: at the top concentration. An excerpt: NIH Chemical Genomics Center [NCGC] Malcolm Walkinshaw, Hugh Morgan, Linda Gilmore University of Edinburgh, UK MLPCN Grant: 1 R03 MH085697-01 NCGC Assay Overview: Pyruvate kinase (L. Mexicana) (LmPK) enzyme was supplied as a highly purified (>95% pure) sulphate-free preparation from University of Edinburgh, UK and assayed for its ability to generate ATP from ADP using phosphoenolpyruvate (PEP) as a substrate. ATP generation was detected in a coupled reaction by luciferase-mediated luminescence, an ATP-dependent process. […] The enzyme was assayed at an intermediate level of activity to screen for both inhibitors and activators.
NCGC Assay Protocol Summary: Three uL of enzyme mix (kept on ice) in assay buffer (50 mM Imidazole pH7.2, 50 mM KCl, 7 mM MgCl2, 0.01% Tween 20, 0.05% BSA) containing PEP (0.5 mM final concentration) and LmPK (0.1 nM final concentration) was dispensed into white solid bottom 1,536 well microtiter plates. 23 nL of compound were delivered by a pin tool and 1 uL of ADP mix in assay buffer (r.t; 0.1 mM final ADP concentration) was added. Plates were incubated at room temperature for 1 hour. Two uL of detection mix (Kinase-Glo, Promega; at 4 degree Celsius protected from light) was added and luminescence read by a ViewLux (Perkin Elmer) at 1 second exposure/plate. Data were normalized to the uninhibited and AC100 inhibition (no enzyme). To monitor activation, the first column contained a five-fold concentration of LmPK (0.5 nM).
On to `Cc1ccc(-c2nc3ccccc3[nH]2)cc1NC(=O)c1sc2ccccc2c1Cl`, for which the “activity change, negative = inhibition” value is 2.87% (inactive).
In the case of `c1ccc(-c2noc(-c3cccs3)n2)nc1`, the Potency is 11.2 µM (active).
Consider `COc1ccc(S(=O)(=O)NCCCCOc2ccc(Cl)cc2)cc1`, for which the “activity change, negative = inhibition” value is -1.76% (inactive).
For the compound `COc1ccc(OCC(=O)Nc2ccc(NC(=O)c3ccco3)c(C)c2)cc1`, the “activity change, negative = inhibition” value is 3.97% (inactive).
On the same count and under the same terms, to `COc1ccccc1Cc1nc(-c2ccc(C)cc2)no1` belongs -1.63% (inactive).
As to `Cc1onc(C(=O)Nc2ccc3c(c2)OCO3)c1[N+](=O)[O-]`, the “activity change, negative = inhibition” value was -3.39% (inactive).
On the same count and under the same terms, next, `COc1ccccc1CN1CCNC(=O)C1CC(=O)N(C)CC1CCOCC1` (stereo unspecified): 7.5% (inactive); `COC(=O)C1=C(C(=O)OC)[C@@H]2N(C)c3ccccc3[C@@]23C[C@@H](C(=O)OC)N(S(=O)(=O)c2ccc(Br)cc2)C3=N1`: -0.27% [at 11.5 µM] (inactive).
`CCC1CCCCN1CCCNC(=O)c1cc2c(Cl)nc3ccccc3c2s1` (stereo unspecified): the “activity change, negative = inhibition” value is -3.62% (inactive).
Still for that read-out and setting: to `Cc1cccc(NC(=O)c2cc(S(=O)(=O)N3CCC4(CC3)OCCO4)ccc2F)c1` belongs -12.3% (inactive).
Still for that read-out and setting: to `Cc1cc(-c2n[nH]c(=S)n2-c2ccc(C)c(C)c2)no1` belongs -17.2% (inactive); to `CCOc1ccc(N(CC(=O)Nc2cccc(OC)c2)S(C)(=O)=O)cc1`, 5.61% (inactive).
Still for that read-out and setting: to `COC(=O)C1=C(C(=O)OC)[C@@H]2Nc3ccccc3[C@@]23C[C@@H](C(=O)OC)N(S(=O)(=O)c2ccc([N+](=O)[O-])cc2)C3=N1` belongs -0.378% [at 11.5 µM] (inactive); to `Cn1cc([N+](=O)[O-])c(C(=O)Nc2cnn(Cc3ccc(F)cc3)c2)n1`, -0.993% (inactive); to `CCOC(=O)C1CCN(C(=O)C2CCCN(S(=O)(=O)c3ccc(OC)c(Cl)c3)C2)CC1` (stereo unspecified), -1.27% (inactive).
Consider `COc1ccc(-c2cn3ccc(C)cc3n2)cc1`, for which the Potency is 8.91 µM (active).
On to `COC(=O)c1c(NC(=O)COC(=O)[C@@H](NS(=O)(=O)c2ccccc2)C(C)C)sc2c1CCC2`, for which the “activity change, negative = inhibition” value is 2.43% (inactive).
The same measure, in the same setting: to `Cc1cc2c(c(=O)n1Cc1ccccc1)C1O[C@](CCCCN3C(=O)c4ccccc4C3=O)(Cc3ccccc31)O2` belongs -8.6% [at 11.5 µM] (inactive); to `O=C(C[n+]1ccccc1)N/N=C/c1ccc(O)cc1`, -8.31% (inactive).
Still for that read-out and setting: to `COc1cccc(NC(=O)[C@H](Cc2c[nH]c3ccccc23)NC(=O)[C@@H]2Cc3ccccc3CN2)c1` belongs 6.25% (inactive).
Consider `c1c2c(cc3sc(N4CCCCC4)nc13)OCCO2`, for which the Potency is 6.31 µM (active).
With `COc1ccc(S(=O)(=O)NCCOc2ccccc2)cc1F`, the “activity change, negative = inhibition” value was 6.43% (inactive).
Regarding `COc1ccccc1C(=O)Nc1ccc(NC(=O)c2ccco2)c(C)c1`, the Potency was 15.8 µM (active).
Take `Cc1occc1C(=O)Nc1cccc(Cn2cccn2)c1`: the “activity change, negative = inhibition” value was -22.2% (inactive).
Same read-out and setting: to `CN1CCN(C(=O)C(=O)c2cn(CC(=O)N3CCCC3)c3ccccc23)CC1` belongs -2.77% (inactive).
The same measure, in the same setting: to `COC(=O)c1ccc2c(C(C)(C)O)c(C(C)(C)O)[nH]c2c1` belongs -3.67% (inactive).
In the case of `c1ccc2[nH]c(-c3nc4ccccc4[nH]3)nc2c1`, the Potency was 8.91 µM (active).
Regarding `COC(=O)C(C(=O)OC)C1c2ccccc2C=C(C2CC2)N1C(=O)OC` (stereo unspecified), the activity change, negative = inhibition is -6.03% [at 11.5 µM] (inactive).
Same read-out and setting: next, `Cc1cnc(NC(=O)c2ccc(Cl)nc2)s1`: -1.78% (inactive).
Same read-out and setting: next, `CCOc1ccccc1NS(=O)(=O)c1cc2c3c(c1)C(C)C(=O)N3CCC2` (stereo unspecified): 6.52% (inactive); `COc1ccc(Sc2nc(-c3ccccc3)ncc2OC)cc1`: 7.75% (inactive).
